# From PubChem BioAssay AID1347075 (National Center for Advancing Translational Sciences (NCATS), 2019)
# The campaign covered roughly 400,000 compounds. About 5,500 (1.4%) were called active. Not shown: some 9% with an inconclusive outcome. The sample holds actives, similar compounds and a random draw of the others, so the mix is not that of the screen. Unmarked numbers belong to inactive results. Calls come from the whole dose curve; as a rule, active = well fitted cell-killing curve with a large enough effect; inconclusive = small, poorly fitted or top-dose-only effect, or effect the other way; inactive = flat fitted curve, though single readings scatter.
# Assay: qHTS assay for MDR1-selective chemotherapeutics: Primary screen using the parental adenocarcinoma cell KB-3-1; note: nearly all actives have a fitted effect of over 60% in size
# Settings: KB-3-1 viability, CellTiter-Glo ATP luminescence, 72 h; series mostly up to 46.1 µM; activity change, negative = cytotoxic: at the top concentration
# Summary of the method: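 Multi-concentration cytotoxicity screen in KB-3-1 cells grown in DMEM lacking phenol red with 10% FBS. After 72 h at 37 °C with compound, ATP-dependent luminescence was recorded.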
# % is set by controls: 0 for no effect and ±100 for the full control effect; potency is the fitted concentration of half-maximal effect.
Structure (SMILES),Potency,"activity change, negative = cytotoxic [%]"
COc1cc2c(=O)c(S(=O)(=O)c3ccc(C(C)C)cc3)cn(Cc3ccccc3C)c2cc1OC,,9.54
COc1cccc(OCC(=O)NNC(=O)c2cnccn2)c1,,9.62
COc1ccc(-c2nn(CC(=O)NC3CCCC3)c3c2cnc2ccc(F)cc23)cc1,,-23.3
Cc1ccc2c(c1)C1CN(C)CCC1N2C(=O)c1ccccc1NS(=O)(=O)c1ccc(F)cc1C (stereo not given),,-7.9
Cc1cccc(C(=O)Nc2ccc(-c3nc4ccccc4s3)c(C)c2)c1,,1.57
CC1CCN(c2nc3ccc(C(=O)N4CCN(c5ccccc5)CC4)cc3s2)CC1,,0
O=S(=O)(NCC(c1ccccc1)N1CCc2ccccc21)c1ccccc1 (stereo not given),,-19.2
CCOC(=O)C/C(C)=N\Nc1ccc([N+](=O)[O-])cc1[N+](=O)[O-],,-5.18
CCOc1ccc2nc(N3CCCC(C(=O)Nc4cc(C)ccc4C)C3)sc2c1 (stereo not given),,-4.09
Cc1[nH]n(-c2cccc(Cl)c2)c(=O)c1/C=N/n1c(C)nc2ccccc2c1=O,10.3 µM (active),
CCc1cc2c(NC(Cc3ccccc3)C(=O)O)ncnc2s1 (stereo not given),,16.8
COc1cc(Cl)c(NC(=O)CC(C)S(=O)(=O)c2cc3c(cc2C)NC(=O)CO3)c(OC)c1 (stereo not given),,-1.47
Cn1nc(C(F)(F)F)c(C(=O)Nc2cccc(C(F)(F)F)c2)c1SCc1ccc(Cl)cc1,16.4 µM (active),
CCOC(=O)C(=Cc1ccccc1)C(=O)c1ccccc1,20.6 µM (active),
O=C(C[n+]1ccncc1)c1ccc2c(c1)CCCC2,,7.96
CCOC(=O)c1cc2occc2n1CC(=O)NC1CCC(C)CC1 (stereo not given),,1.34
CC(C)(C)NC(=O)CSc1nc(-c2ccc(F)cc2)cc(C(F)(F)F)n1,,4.09
COc1cccc(-c2cnc3c(NC(C)=O)cc(-c4cccc(NC(C)=O)c4)cn23)c1,,0
COc1ccc2c(C)c(CCC(=O)NCc3ccc(OC)c(OC)c3)c(=O)oc2c1,,-17.9
S=C(NCCCc1cnc[nH]1)NCCCN(Cc1ccc(Cl)c(Cl)c1)c1ccc(Br)cn1,13 µM (active),
COc1ccc(C)cc1Nc1nc2ccccc2c2nnc(C)n12,,-1.35
OC(Cc1ccc2ccccc2n1)c1ccc(Cl)c(Cl)c1 (stereo not given),,0
COc1ccc(-c2nn3c(=O)cc(CN4CCN(C(=O)c5ccc(OC)c(OC)c5)CC4)nc3s2)cc1,,-2.16
CCN(Cc1ccccc1)S(=O)(=O)c1ccc2c(c1)CCCN2C(C)=O,,4.43
COc1ccc(/C=C2/CCCc3ccccc3C2=O)cc1,0.651 µM (active),

Structure (SMILES),Potency,"activity change, negative = cytotoxic [%]"
COCCNC(=O)c1ccc(S(=O)(=O)c2ccc(Cl)cc2)c(NC(C)=O)c1,,-5.96
CCc1ccccc1NC(=O)CSc1nc(C)c(C(=O)Nc2ccccc2)c(-c2ccc(Cl)cc2)c1C#N,,9.75
COc1cc(OC)cc(C(=O)N[C@H](C(=O)OCC(=O)NC(C)c2ccccc2)C(C)C)c1 (stereo not given in full),,6.04
CCCOc1ccc(-c2cccc(NS(=O)(=O)c3ccccc3)c2)nn1,,-16.5
CCN(C(=O)COc1ccc(C(=O)c2ccccc2)cc1)c1ccccc1,,19.5
CCOCCOC(=O)C1=C(C)NC(=O)NC1c1ccc2c(c1)OCO2 (stereo not given),,-14.7
Cc1cc(C)c2oc(C(=O)Nc3ccc(S(=O)(=O)N(C)c4ccccc4)cc3)cc(=O)c2c1,,4.69
CC(Sc1nnc2c(n1)C1CCC2(C)C1(C)C)C(=O)Nc1ccccc1 (stereo not given),,-0.569
COC(=O)Cc1[nH]n(-c2nc3ccccc3s2)c(=O)c1C(C)=Nc1ccc(OC)cc1,9.2 µM (active),
CCCn1nnc2sc3c(c2c1=O)CCC(C)C3 (stereo not given),,-4.79
COC(=O)c1ccc(NC(=O)c2cc(S(=O)(=O)N3CCC(C)CC3)cn2C)cc1,,-7.89
Cc1ccc(C)c(OCC(=O)Nc2sc3c(c2C#N)CCCC3)c1C,,-13.9
O=C(CCS(=O)(=O)c1cc(Br)cc2c1N(C(=O)C1CC1)CC2)Nc1ccc(C(F)(F)F)cc1,,4.76
COc1ccc2sc(-c3ccc(S(C)(=O)=O)cc3)c(-c3ccc(C(N)=O)cc3)c2c1,,-8.32
O=C(Cn1nnc(-c2ccc3c(c2)OCO3)n1)NCc1ccco1,,-9.57
Oc1c(C(c2ccc(F)cc2)N2CCN(Cc3ccccc3)CC2)sc2nc(-c3ccco3)nn12 (stereo not given),,7.25
COc1ccccc1N1CCN(C(=O)c2cn(-c3ccccc3)nc2-c2cccnc2)CC1,,-3.96
O=C(Cn1cnc2c(cnn2-c2ccccc2)c1=O)NCc1ccccc1,8.2 µM (active),
O=C(NC1CCCCC1)c1ccc(Cn2c(SCc3ccccc3)nc3cccnc32)cc1,,7.78
Cc1ccc2nc(COc3cccc(NC(=O)c4cccc(Cl)c4)c3)cc(=O)n2c1,,2.14
CC(=O)Nc1ccc2nc(NC(=O)CS(=O)(=O)c3ccc(F)cc3)sc2c1,,8.18
CCOC(=O)c1c(C)oc2nc(C)nc(N(CC(C)C)CC(C)C)c12,,3.41
Cc1[nH]c2ccccc2c1C(=O)C(=O)N(C)c1ccccc1,,0
CCN1CCN(C(c2cccnc2)c2cc(Cl)c3cccnc3c2O)CC1 (stereo not given),7.31 µM (active),
CN(c1ccccc1)S(=O)(=O)c1cccc(NC(=O)Cc2ccc(Cl)cc2)c1,23.1 µM (active),

Structure (SMILES),Potency,"activity change, negative = cytotoxic [%]"
N#C/C=C/N1CCN(Cc2ccc3c(c2)OCO3)CC1,,16
CCOc1ccccc1N1CCN(C(=O)c2ccc3[nH]c(C)c(C)c3c2)CC1,8.2 µM (active),
CC(OC(=O)/C=C/c1ccccc1)C(=O)NC1CCCCC1C (stereo not given),,1.76
CCN(C(=O)c1sc2cc(OC)ccc2c1Cl)c1ccccc1,20.6 µM (active),
CN(C)S(=O)(=O)c1ccc(C(=O)N(Cc2cccnc2)c2nc3c(F)cc(F)cc3s2)cc1,,10.1
CCOC(=O)c1cccc(NS(=O)(=O)c2cc(-c3cnc(C)o3)ccc2OC)c1,,0.0337
CCN(CC)CCCNC(=O)c1cc2c(=O)[nH]c3ccc(C)cc3c2s1,,-17.6
CCOc1cc(NC(=O)Nc2ccccc2)c(OCC)cc1NC(=O)CC,,1.09
CCCC(=O)Nc1nc2ccc(NC(=O)c3c(F)c(F)c(OC)c(F)c3F)cc2s1,2.59 µM (active),
O=C(NCCC1=CCCCC1)c1ccc2c(c1)N(Cc1ccccc1F)C(=O)c1ccccc1S2(=O)=O,,4.55
COc1ccc2c(c1)c(N1CCCC1=O)c(C(=O)Nc1ccc(OC)c(Cl)c1)n2C,,-21.1
CC(C)OC(=O)CN1C(=O)C(=O)c2ccccc21,18.4 µM (active),
CC1(Cc2ccccc2C#N)C(=O)Nc2ccc(-c3ccc4[nH]ccc4c3)cc21 (stereo not given),6.51 µM (active),
Cc1ccccc1CNC(=O)c1cccc(NC(=O)c2nsc3ccccc23)c1,,-18.2
CN(C)C(=S)N=c1ssc(=S)n1Cc1ccco1,4.11 µM (active),
CC(=O)c1ccc(NC(=O)C2CCN(S(=O)(=O)c3c(C)noc3/C=C/c3ccc(C)cc3)CC2)cc1,,4
O=C(c1ccc(Br)cc1)N(Cc1cccs1)c1ccc(F)cc1,,1.61
COc1ccc(-c2nn(CC(=O)Nc3ccccc3F)c3c2cnc2ccc(F)cc23)cc1,,-5.21
Cc1ccccc1CSCCNC(=O)C1CCN(S(=O)(=O)Cc2ccccc2)CC1,,5.62
COc1cc(OC)c(N(C)C(=O)c2cc3c(=O)oc4ccccc4c3s2)cc1Cl,,-2.75
Nc1nc(N)c(N=O)c(N)n1,,-6.75
CC(C)C1C(=O)N(Cc2cn(CCC3OCCO3)nn2)CCS(=O)(=O)N1Cc1ccc(-c2ccccc2C(F)(F)F)cc1 (stereo not given),,-0.628
O=C(OCC(=O)N1CCN(C(=O)c2ccco2)CC1)c1cccc(O)c1,,-20
NS(=O)(=O)c1ccc(CNC(=O)c2cccc(S(=O)(=O)N3CCc4ccccc43)c2)cc1,,-2.94
COc1cccc(C(=O)Nc2ccc(N3CCN(C(=O)c4ccco4)CC3)cc2)c1,4.61 µM (active),

Structure (SMILES),Potency,"activity change, negative = cytotoxic [%]"
Fc1ccc2nc(-c3ccccc3)nc(SCc3nnc(-c4ccccc4)o3)c2c1,,15.5
Nc1ccc(C(=O)N2CCN(S(=O)(=O)c3ccc(Cl)cc3)CC2)cc1[N+](=O)[O-],,-16.3
CCn1cc(C(=O)OCC(=O)Nc2cc(C)cc(C)c2)c(=O)c2ccc(C)nc21,,12.9
CCOc1ccc(N(CC(=O)OC)S(=O)(=O)c2c(C)noc2C)cc1,,7.88
Cc1ccc(N2CCN(C(=S)Nc3cc(C)ccn3)CC2)cc1,,31.7
CSc1n[nH]c(-c2ccco2)n1,,-2.46
COc1ccc(C2C(C#N)=C(N)Oc3cc(N)ccc32)cc1OC (stereo not given),16.4 µM (active),
CCOC(=O)c1cc2occc2n1CC(=O)N1CCN(C(=O)c2ccco2)CC1,,1.25
CC(C)c1ccc(NC(=O)c2ccc3c(O)c(S(=O)(=O)c4ccccc4)c(=O)[nH]c3c2)cc1,,5.99
Cn1ccc2cc(S(=O)(=O)N3CCCC(C(=O)NCc4ccccc4F)C3)ccc21 (stereo not given),,-9.83
Cc1ccc(Nc2c(-c3ccc(C)s3)nc3ccccn23)cc1,,-11.2
CC1CCCCN1S(=O)(=O)c1ccc(S(=O)(=O)N(CC(=O)Nc2ccccc2)Cc2cccs2)cc1 (stereo not given),,-1.56
CCOc1cc(NC(=O)CCl)c(OCC)cc1NC(C)=O,18.4 µM (active),
Cc1ccc2nc(CN3CCN(S(=O)(=O)c4ccc(C)c(C)c4)CC3)oc2c1,,5.7
Cc1ccc(C)c(N2C(=O)N(Cc3c(F)cccc3Cl)c3ccccc3S2(=O)=O)c1,,-18.6
CCOc1ccc(CNC(=O)c2cc(-c3ccc(Cl)s3)nc3ccccc23)cc1,,7.73
CS(=O)(=O)N(CC(=O)NCc1ccco1)c1ccc2c(c1)OCO2,,-2.96
Cc1cc(Cl)ccc1NC(=S)N1CCC(C(N)=O)(N2CCCCC2)CC1,,2.27
CSc1nnc(NC(=O)c2nc(S(=O)(=O)Cc3ccc(C)cc3)ncc2Cl)s1,16.4 µM (active),
CC1=C(C(=O)OCC2CCCCC2)C(c2c(F)cccc2Cl)CC(=O)N1 (stereo not given),,12.9
CC1CCN(C(=O)c2ccc(S(=O)(=O)Cc3cc(F)ccc3F)c([N+](=O)[O-])c2)CC1,23.1 µM (active),
O=S(=O)(c1ccc2c(c1)OCCO2)N1CCc2ccccc21,,-10.5
Cc1ccc(C(=O)COC(=O)C(Cc2c[nH]c3ccccc23)NC(=O)c2ccc(Br)cc2)cc1 (stereo not given),,16.8
COc1cccc(NC(=O)C2CCN(c3cc(C)nc4c(-c5ccc(Cl)cc5)c(C)nn34)CC2)c1,,-0.208
COc1ccc(S(=O)(=O)NCC(c2ccc(N(C)C)cc2)N2CCc3ccccc32)cc1OC (stereo not given),,-19.8
